Screens as filed in PubChem.
An excerpt weighted towards active compounds, which were near 1.8% of everything screened.
LAP4 TOR yeast: modulators of TOR pathway LAP4-GFP in S. cerevisiae; GFP response vs DMSO, % at 10 µM; AID 2023; hit rate 0.34% among 320,000; S. cerevisiae LAP4-GFP multiplex, flow cytometry GFP, 3 h; median GFP as percent of DMSO wells;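 active = GFP response vs DMSO above a set limit, about the screen mean plus 3 SD, cut at about 150% in these data; inconclusive = under 70 cell events counted for the yeast strain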
MEP2-GFP yeast: modulators of TOR pathway MEP2-GFP in S. cerevisiae | GFP response vs DMSO, % at 10 µM | S. cerevisiae MEP2-GFP strain, flow cytometry GFP, 3 h; 100% = DMSO control level | hit rate 0.51% among 330,000 | AID 2016;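 active = GFP response versus DMSO above a set limit, roughly screen mean plus 3 SD, cut at about 180% in these data; inconclusive = fewer than 70 cells counted for a yeast strain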;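 note: median GFP fluorescence of the barcode-gated MEP2-GFP cells per well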
RPL19A TOR yeast: modulators of TOR pathway RPL19A-GFP in S. cerevisiae | percent response vs DMSO, % at 10 µM | S. cerevisiae RPL19A-GFP strain, flow cytometry, 3 h; stronger effect = lower value | hit rate 0.3% among 330,000;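 active = percent response vs DMSO below 50%; inconclusive = fewer than 70 events counted for the yeast strain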;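 note: median channel GFP fluorescence of the barcoded RPL19A-GFP strain; ratio of sample median GFP to plate DMSO average so 100% = DMSO; lower means less RPL19A-GFP as with rapamycin TOR inhibition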
CIT2-GFP yeast: alters CIT2-GFP fluorescence in TOR pathway yeast screen | S. cerevisiae CIT2-GFP strain, flow cytometry, 3 h; 100 means same as DMSO wells | GFP response vs DMSO, % at 10 µM | hit rate 0.065% among 320,000;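 active = GFP response relative to DMSO above a set limit, near the screen mean plus 3 SD, cut at about 150% in these data; inconclusive = Fewer than 70 cells measured for a yeast strain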;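 note: ratio of well median GFP fluorescence to mean of DMSO wells on the plate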
Myeloid diff 2: myeloid differentiation induction; ER-HoxA9 myeloid progenitors, lysozyme-GFP differentiation, flow cytometry; hit rate 1% among 360,000; calls only at 10 µM; AID 624256;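 active = normalized GFP-positive differentiation at or above the plate's own cutoff, the solvent-only control mean plus 3 SD; inconclusive = no clear call, values can overlap the other calls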;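 note: cells exposed to compound for four days before flow analysis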
AGP1-GFP MLPCN: yeast TOR pathway AGP1-GFP modulation; S. cerevisiae AGP1-GFP multiplex flow cytometry, 3 h; GFP as percent of DMSO wells; GFP response vs DMSO, % at 10 µM; hit rate 0.02% among 320,000; AID 2066;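 active = GFP response relative to DMSO above a set limit, near screen average plus 3 SD, cut at about 150% in these data; inconclusive = fewer than 70 cells counted for the yeast strain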;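 note: median GFP channel fluorescence of the gated AGP1 strain per well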
s288c autofluor: yeast s288c autofluorescence artifact, counter-screen; shares compounds with LAP4 TOR yeast; AID 2757; S. cerevisiae s288c, 520 nm autofluorescence, flow cytometry, 3 h; stronger effect = higher value; zero means same as solvent-only cells; 610 tested, under 10 active; fluorescence change (kMESF span) at 33 µM;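 active = fluorescence span over the dose series, or activity score, above about 33, limit read from the data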
* hit, by the source's call; i = inactive; ? = inconclusive; / = no result given; + = active, no number; [ ] = another dose, or the depositor's remark.

SMILES	LAP4 TOR yeast	MEP2-GFP yeast	RPL19A TOR yeast	CIT2-GFP yeast	Myeloid diff 2	AGP1-GFP MLPCN	others
CC(=NCc1cccnc1)c1c(O)n(-c2ccccc2C)c(=O)[nH]c1=O	94.9	97.7	96.1	100.5	i	90.3
CCOc1ccc(N2C(=O)NC(=O)/C(=C\c3ccc(N4CCCCC4)o3)C2=O)cc1	98.2	69.5	102.2	111.4	i	107.6
Nc1c(C(=O)NCC2CCCO2)c2nc3ccccc3nc2n1Cc1ccco1 (stereo unspecified)	98.7	518.0*[may fluoresce violet]	97.2	?	i	17.7
O=C1NC(=O)N(c2ccc3c(c2)OCO3)C(=O)/C1=C/c1ccc(N2CCCC2)o1	99.9	113.2	102.3	107.2	+	103.5
O=C1C(=O)c2ccccc2-c2ccccc21	105.5	98.6	95.0	81.0	?	77.3	s288c autofluor=2.12
CC[C@H]1CN2CCC1C[C@@H]2[C@H](O)c1ccnc2ccc(OC)cc12 (stereo partly specified)	/	/	/	/	i	/
COC(=O)C1=C(c2cccc(OC)c2OC)C[C@@H]2CC[C@H]1N2C(=O)NC1CCCCC1	96.0	108.3	105.6	108.8	i	113.8
O=C1NC(=O)C(CCc2ccncc2)(Cc2cccc(Cl)c2Cl)C(=O)N1c1ccc(Br)cc1 (stereo unspecified)	98.4	101.2	97.9	96.8	+	95.6
CN1Cc2cnnn2-c2ccccc2C1c1ccccc1 (stereo unspecified)	/	/	/	/	i	/
C#CCOc1cc(C2C3=C(COC3=O)Nc3cc4c(cc32)OCO4)ccc1OC (stereo unspecified)	123.1	171.8	108.2	164.5*	i	102.7
CCCNC(=O)N1[C@H]2CC[C@@H]1C(C(=O)OC)=C(c1cccc(OC)c1OC)C2	93.9	104.1	101.2	98.2	i	103.2
COc1cc(/C=C/c2nc3ccccc3c(=O)n2-c2ccc(O)cc2)ccc1O	92.0	113.3	106.0	99.3	+	101.4
O=[N+]([O-])c1ccc(OP(=O)(O)Oc2ccc([N+](=O)[O-])cc2)cc1	/	/	/	/	i	/
O=c1[nH]c(=O)n(CCc2ccccc2)c(O)c1C=NC1CC1	97.9	100.6	103.8	93.8	i	99.8
CC(=O)OC1CC(OC2C(O)CC(OC3C(O)CC(OC4CCC5(C)C(CCC6C5CC(O)C5(C)C(C7=CC(=O)OC7)CCC65O)C4)OC3C)OC2C)OC(C)C1OC1OC(CO)C(O)C(O)C1O (stereo unspecified)	/	/	/	/	+	/
O=c1[nH]c(O)c(/C=C2/C=CC(c3cc(Cl)ccc3Cl)=N2)c(=O)[nH]1	98.5	101.8	104.8	88.8	+	99.5
C[N+]1=C(/C=C/Nc2ccccc2)C(C)(C)c2ccccc21	95.3	104.0	100.9	95.3	+	101.3
COP(=O)(Cc1ccc(C#N)o1)OC	/	107.3	102.8	/	i	/
CC1=Nc2ccccc2/C1=C/c1c(O)[nH]c(=O)[nH]c1=O	83.8	100.9	100.7	103.1	i	20.9
COC(=O)C1=C(c2ccc(F)cc2F)C[C@@H]2CC[C@H]1N2C(=O)NCCCOC(C)C	101.9	96.4	96.1	101.4	i	103.0
CCc1ccc(N2C(=O)NC(=O)C(CCc3ccncc3)(CCc3ccncc3)C2=O)cc1	97.7	108.8	105.5	111.4	i	110.3
C[C@]12CC[C@H](O)C[C@H]1CC[C@@H]1[C@@H]2C[C@@H](O)[C@]2(C)[C@@H](C3=CC(=O)OC3)CC[C@]12O	129.2	100.4	101.6	83.9	i	87.5
CCCC(=O)c1ccc(CP(=O)(OCC)OCC)o1	/	310.5*[may fluoresce violet]	36.4*[may fluoresce violet]	/	i	/
CCCNC(=O)c1c(N)n(Cc2ccco2)c2nc3ccccc3nc12	96.9	106.8	93.7	?	/	22.6
COc1ccc(-n2c(/C=C/c3ccc(O)c(O)c3)nc3ccccc3c2=O)cc1	106.3	101.0	104.8	102.1	i	106.5
